Screening data from PubChem.
Beta2AR agonist – activates human beta-2 adrenergic receptor causing internalization | AID 504454 | response, % (test concentration not listed) | Am2.2-beta2AR cells, FAP receptor internalization, flow cytometry | 0.43% of 340,000 active;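 active means response above a set limit, near 3 SD of response in nonfluorescent compounds, cut at about 42% in these data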
Target sequence (P07550 whole entry, looked up): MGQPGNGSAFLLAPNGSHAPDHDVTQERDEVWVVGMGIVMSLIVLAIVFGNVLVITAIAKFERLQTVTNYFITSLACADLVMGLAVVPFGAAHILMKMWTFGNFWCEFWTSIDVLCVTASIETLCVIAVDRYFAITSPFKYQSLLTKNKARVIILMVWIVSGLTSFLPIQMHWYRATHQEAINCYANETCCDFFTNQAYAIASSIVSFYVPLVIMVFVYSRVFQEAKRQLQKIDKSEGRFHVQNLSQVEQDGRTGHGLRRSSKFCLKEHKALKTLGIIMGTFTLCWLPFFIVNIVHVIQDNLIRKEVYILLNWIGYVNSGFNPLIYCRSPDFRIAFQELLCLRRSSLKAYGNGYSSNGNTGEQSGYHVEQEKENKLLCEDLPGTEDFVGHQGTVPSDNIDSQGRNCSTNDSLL
PfHsp90 set2 – reduces growth (ATP signal) of yeast expressing P. falciparum Hsp90; S. cerevisiae expressing PfHsp90, BacTiter-Glo ATP, 48 h; yeast lacking PDR1 and PDR3 efflux regulators; inhibition, % at 9.4 µM; 0.32% of 310,000 active; AID 504621;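 active means every replicate shows inhibition above about 80%, whatever the replicate mean, limit read from the data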
tim23-1 inh – tim23-1 yeast growth inhibition | S. cerevisiae tim23-1 growth, BacTiter-Glo luminescence, 24 h | inhibition, % at 20 µM | 1.3% of 330,000 active | AID 463212;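 active means growth inhibition of the mutant yeast at or above 50%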;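 further: temperature-sensitive mutant grown at 25 °C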
TIM10 inh – growth inhibitors of TIM10 yeast strain. S. cerevisiae TIM10 strain growth, BacTiter-Glo luminescence, 24 h. inhibition, % at 10 µM. 1.4% of 330,000 active;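 active means inhibition of 40% or more at the single tested concentration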;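 further: wild-type TIM10 isogenic control strain grown at permissive 25 °C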
tim10-1 inh – tim10-1 yeast growth inhibition; S. cerevisiae tim10-1 ts strain growth, BacTiter-Glo, 24 h; inhibition, % at 20 µM; 2.2% of 330,000 active;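 active means inhibition of at least 40%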;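 further: mutant grown at 25 °C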
tim10-1 confirm – confirmation of tim10-1 mutant yeast growth inhibitors; inhibition, % at 20 µM; S. cerevisiae tim10-1 ts strain growth, BacTiter-Glo, 24 h; 56% of 7,400 active; shares compounds with tim10-1 inh;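 active means inhibition of yeast growth at or above a set limit in either of two repeat tests at 20 µM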;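 further: tim10-1 mutant grown at permissive 25 °C to find synthetic lethal compounds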
TIM10 conf – confirmation of TIM10 yeast growth inhibitors | shares compounds with TIM10 inh | S. cerevisiae tim10 strain growth, BacTiter-Glo luminescence, 24 h | inhibition, % at 10 µM | 63% of 4,600 active;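 active means inhibition of yeast growth at or above a set limit in either of two replicates at 10 µM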; further: this counterscreen used the strain with wild-type TIM10
tim23-1 confirm – tim23-1 yeast growth inhibition, confirmed. inhibition, % at 20 µM. shares compounds with tim23-1 inh. S. cerevisiae tim23-1 growth, BacTiter-Glo luminescence, 24 h. AID 463218. 83% of 4,400 active;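 active means inhibition above about 39% in either of two replicate wells at 20 µM, limit read from the data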;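 further: temperature-sensitive tim23-1 mutant grown at 25 °C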
Of the large screens only hits and unclear results are named; the others gave an inactive call (follow-up assays come after a bar, where shown). A selection: hits, their analogues and other compounds. The true share with any hit is near 3.8%.

CC(=O)Oc1c(Cl)c(N2CCOCC2)c(OC(C)=O)c2ccccc12	tim23-1 inh 53, tim10-1 inh 49 | tim10-1 confirm 41 | tim23-1 confirm 41
COc1ccc(C(=O)c2c(C(F)(F)F)oc3c2C(=O)c2ccccc2C3=O)cc1	tim23-1 inh 79, TIM10 inh 51, tim10-1 inh 55 | tim10-1 confirm 52 | TIM10 conf 76 | tim23-1 confirm 73
COc1c(NC=O)c2c(c([N+](=O)[O-])c1OC)C(=O)OC2	none (no result: PfHsp90 set2, tim23-1 inh, TIM10 inh, tim10-1 inh)
O=C(CN1C(=O)NC2(CCc3ccccc32)C1=O)NCc1cccc(C(F)(F)F)c1 (stereo unspecified)	none
COc1ccc(-n2cc(-c3ccccc3)[nH]c2=S)cc1	none
COc1ccccc1C(=O)O/N=C(\N)c1ccccc1Cl	tim23-1 inh 51.6, tim10-1 inh 40.8 | tim10-1 confirm 39.5 | tim23-1 confirm inactive
CCc1nn(CC(=O)NCc2cccnc2)c(=O)c2cc3occc3n12	none
COc1ccc(C/C(N)=N/OC(=O)COc2ccccc2C)cc1	tim23-1 inh 55.3, tim10-1 inh 50.5 | tim10-1 confirm 39.0 | tim23-1 confirm 41.3
CCn1c(C)c(C)c2cc(C(=O)NC3CCCCCC3)ccc21	none
CCCS/C(N)=N/N=C/c1cc(C)ccc1O	none
CCCCNC(=S)NC(=O)c1ccc([N+](=O)[O-])cc1	tim23-1 inh 53.4, tim10-1 inh 51.6 (no result: PfHsp90 set2) | tim10-1 confirm inactive | tim23-1 confirm 52.7
COc1ccc(Cl)cc1C(=O)Nc1ccc(NC(=O)C(C)C)cc1	tim23-1 inh 53, TIM10 inh 41, tim10-1 inh 53 | tim10-1 confirm 45 | TIM10 conf 36 | tim23-1 confirm 42
COC(=O)c1ccc2c(c1C(=O)OC)CN(S(=O)(=O)C(C)(C)C)[C@@H]2CCO	none (no result: tim23-1 inh, TIM10 inh, tim10-1 inh)
CCCn1c(=O)c(C(=O)NNC(=O)c2ccccc2Cl)c(O)c2ccccc21	none
CCOC(=O)CNC1CC(=O)N(c2ccc(Br)cc2)C1=O (stereo unspecified)	none
CCC(=O)Nc1cccc(NC(=O)c2cc3ccccc3o2)c1	none
O=Cc1cc2ccccc2nc1SCCCF	tim23-1 inh 67, TIM10 inh 78, tim10-1 inh 64 | tim10-1 confirm 69 | TIM10 conf 72 | tim23-1 confirm 55
Cc1ccc2nc(NCCCO)nc(-c3ccccc3)c2c1	none
Cc1nc2ccccc2c2c(N)c3ccccc3n12	tim23-1 inh 53.0, TIM10 inh 76.6, tim10-1 inh 41.4 | tim10-1 confirm 47.4 | TIM10 conf inactive | tim23-1 confirm 55.0
COc1ccc(C(=O)CCC(=O)N2CCN(c3ccc(C)cc3)C(C)C2)cc1 (stereo unspecified)	none
CCN(CC)c1ccc(/C=N/NC(=S)NCc2ccco2)cc1	tim23-1 inh 50.5, TIM10 inh 46.0, tim10-1 inh 42.3 | tim10-1 confirm 34.0 | TIM10 conf inactive | tim23-1 confirm 40.3
COc1ccc2cc3cc(C(=O)NCCN4CCc5ccccc5C4)oc3nc2c1	tim23-1 inh 62.7, TIM10 inh 85.8, tim10-1 inh 75.4 | tim10-1 confirm 68.3 | TIM10 conf inactive | tim23-1 confirm inactive
NS(=O)(=O)c1cccc(NC(=O)CSc2n[nH]c(-c3ccccc3Br)n2)c1	none (no result: tim23-1 inh, TIM10 inh, tim10-1 inh)
CCCn1nc([N+](=O)[O-])c(C(C#N)c2nc3ccccc3s2)c(Cl)c1=O (stereo unspecified)	tim23-1 inh 72.3, TIM10 inh 68.0, tim10-1 inh 72.9 | tim10-1 confirm 62.2 | TIM10 conf 88.5 | tim23-1 confirm inactive
C=CCOC(=O)C(C#N)c1nc2ccccc2nc1N1CCN(Cc2ccccc2)CC1 (stereo unspecified)	tim23-1 inh 50, tim10-1 inh 47 | tim10-1 confirm 36 | tim23-1 confirm 43
Cc1ccc(N2CC(C(=O)N3CCN(c4ccccn4)CC3)CC2=O)cc1 (stereo unspecified)	none (no result: tim23-1 inh, TIM10 inh, tim10-1 inh)
O=C(CN1C(=O)C(=O)N(Cc2ccco2)C1=O)Nc1ccccc1	none (no result: PfHsp90 set2)
O=C(c1ccc2c(c1)OCCO2)C1CCN(S(=O)(=O)c2ccc(F)cc2)CC1	tim23-1 inh 57.3, TIM10 inh 50.3, tim10-1 inh 42.9 | tim10-1 confirm 42.3 | TIM10 conf 39.7 | tim23-1 confirm 47.0
N#Cc1sc(NCc2cccc(Cl)c2)nc1Cl	tim23-1 inh 69.1, TIM10 inh 43.8, tim10-1 inh 58.4 | tim10-1 confirm 48.9 | TIM10 conf 43.2 | tim23-1 confirm 57.5
Cc1ccc(C(C)C)cc1NC(=O)Nc1ccc([N+](=O)[O-])cc1	tim23-1 inh 74.7, TIM10 inh 68.5, tim10-1 inh 75.7 | tim10-1 confirm 79.3 | TIM10 conf 67.2 | tim23-1 confirm 83.0
CCCCn1c(N)c(N(C(=O)CSc2nncn2-c2ccccc2)C2CCCC2)c(=O)[nH]c1=O	none (no result: tim23-1 inh, TIM10 inh, tim10-1 inh)
CC(C)COC(=O)C(C#N)c1nc2ccccc2nc1N1CCN(Cc2ccccc2)CC1 (stereo unspecified)	tim23-1 inh 51, tim10-1 inh 42 | tim10-1 confirm inactive | tim23-1 confirm inactive
CCCC(=O)c1ccc(N2CCN(C(=O)c3ccccc3Br)CC2)c(F)c1	tim23-1 inh 52, tim10-1 inh 46 | tim10-1 confirm 38 | tim23-1 confirm 47
CN(C(=O)c1cccc(NC(=O)Cc2ccc(NC(=O)C3CCN(C(=O)C4CC4)CC3)cc2)c1)C1CCC1	none (no result: tim23-1 inh, TIM10 inh, tim10-1 inh)
O=C1c2c(Br)c(Br)c(Br)c(Br)c2C(=O)N1c1ccccn1	tim23-1 inh 85.6, TIM10 inh 68.9, tim10-1 inh 76.3 | tim10-1 confirm 74.5 | TIM10 conf 75.4 | tim23-1 confirm 58.2
C=CCc1cccc(C=Nc2ccc(Br)cc2)c1O	none
Cc1cc(C)cc(C(=O)OCC(=O)NC2CCCC2)c1	none
CCN(CC)C1CC(=O)N(c2cccc(C)c2)C1=O (stereo unspecified)	tim23-1 inh 54.2, tim10-1 inh 58.7 (no result: Beta2AR agonist, PfHsp90 set2) | tim10-1 confirm 55.5 | tim23-1 confirm 66.1
N/C(Cc1ccc([N+](=O)[O-])cc1)=N\OC(=O)COc1cccc2ccccc12	tim23-1 inh 59.5, TIM10 inh 75.6, tim10-1 inh 64.4 | tim10-1 confirm 73.2 | TIM10 conf 72.4 | tim23-1 confirm 91.0
O=C1CS(=O)(=O)N(Cc2cccc(F)c2)c2ccc(Br)cc21	tim23-1 inh 66.1, tim10-1 inh 48.4 | tim10-1 confirm 47.9 | tim23-1 confirm inactive
NNC(=O)/C(=N/Nc1ccccc1)S(=O)(=O)c1ccc(Cl)cc1	tim23-1 inh 69, tim10-1 inh 56 | tim10-1 confirm 49 | tim23-1 confirm 59
